# Laboratory results: PubChem BioAssay (Tox21)
# Several values for one entry are separate records, joined by “and”; a condition that tells them apart may be missing. Equal entries are not always repeated. Results filed as inconclusive are left out. Where a call stands in place of a potency, no number is given. Activity calls are given as the source filed them. Unless noted, calls follow the shape of the dose curve; as a rule, active = well fitted curve in the direction sought with a large enough effect in the repeat runs; inconclusive = weak or mixed curves; inactive = no such curve, though single readings can be large; an effect the other way counts as inactive or inconclusive.
# What was measured:
# [1] = qHTS assay to identify small molecule agonists of the RXR signaling pathway - cell viability counter screen (AID 1159529); also: nearly all actives have a fitted effect of over 50% in size; also: potency is read from the fitted curve at half-maximal effect
# Procedure, shortened: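 Tox21 10K compounds were tested for cytotoxicity against GeneBLAzer RXR-alpha HEK 293T cells grown in 2% charcoal-stripped FBS. Exposure lasted 16 hr at 37 C, 5% CO2; viability read by CellTiter-Glo luminescence.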
# [2] = qHTS assay to identify small molecule antagonists of the retinoic acid receptor (RAR) signaling pathway (AID 1159552; also: nearly all actives have a fitted effect of over 50% in size; also: potency is read from the fitted curve at half-maximal effect)
# Procedure, shortened: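 Overnight-plated C3RL4 reporter cells get compound, then retinol to 1 uM final; plates sit 6 hr at 37 C, 5% CO2. A luciferase reagent is added and light output recorded after 30 min at room temperature.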
# [3] = qHTS assay to identify small molecule agonists of the retinoic acid receptor (RAR) signaling pathway (AID 1159553); also: potency is read from the fitted curve at half-maximal effect
# Procedure, shortened: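 In this cell-based screen, 1,000 C3RL4 cells per well were cultured overnight, dosed with test chemicals in DMSO for 6 hr, and assessed for RARE luciferase luminescence.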
# [4] = qHTS assay to identify small molecule antagonists of the retinoid acid receptor (RAR) signaling pathway - cell viability counter screen (AID 1159551); also: nearly all actives have a fitted effect of over 35% in size
# Procedure, shortened: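 In this counter screen, the RARE-luciferase line C3RL4 was exposed for 6 h at 37 C and 5% CO2 to compounds with retinol at 1 uM final. Cellular ATP, read by luminescence, served as the viability measure.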
# [5] = qHTS assay to identify small molecule antagonists of the estrogen related receptor (ERR) signaling pathway - cell viability counter screen (AID 1224818); also: series mostly up to about 46 µM
# Procedure, shortened: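 Viability of ERR cells, CellTiter-Fluor fluorescence; 17.5 h compound exposure at 37 C, DMSO vehicle; 30 min reagent incubation at 37 C/5% CO2.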
# [6] = qHTS assay to identify small molecule antagonists of the estrogen related receptor signaling pathway with the pleiotropic PPARgamma coactivator (PGC) cell viability counter screen (AID 1224822; also: potency is read from the fitted curve at half-maximal effect)
# Procedure, shortened: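 17.5 h compound treatment of PGC/ERR cells at 37 C; readout CellTiter-Fluor fluorescence; run alongside the PGC/ERR antagonist screen to flag cytotoxic compounds.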
# [7] = qHTS assay to identify small molecule antagonists of the estrogen related receptor (ERR) signaling pathway (AID 1224819; also: potency is read from the fitted curve at half-maximal effect; nearly all actives have a fitted effect of over 50% in size)
# Procedure, shortened: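 Seed ERR cells 2,000/well; rest 6 h at 37 C/5% CO2; pin compounds in DMSO; incubate 18 h at 37 C; add One-Glo; wait 30 min at room temperature; measure luminescence.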
# [8] = qHTS assay to identify small molecule agonists of the estrogen related receptor (ERR) signaling pathway (AID 1224820)
# Procedure, shortened: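 After 6 h plating (2,000 cells/well) and 18 h compound treatment at 37 C, ERR cells were lysed with One-Glo and luminescence read after 30 min at room temperature.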
# [9] = tested on: estrogen-related receptor alpha (ERRalpha) with PGC-1alpha coactivator, human; assay: qHTS assay to identify small molecule antagonists of the estrogen related receptor signaling pathway with the pleiotropic PPARgamma coactivator (PGC) (AID 1224821; calls by dose curve; also: potency is read from the fitted curve at half-maximal effect; nearly all actives have a fitted effect of over 50% in size)
# Procedure, shortened: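 Luminescence from One-Glo luciferase reagent (30 min, room temperature) measured after 18 h compound treatment at 37 °C. Cells carry the PGC/ERR reporter and were seeded 6 h prior to dosing.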
# [10] = qHTS assay to identify small molecule agonists of the estrogen related receptor signaling pathway with the pleiotropic PPARgamma coactivator (PGC) (AID 1224823)
# Procedure, shortened: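 Luminescence from One-Glo reagent (30 min, room temperature) was read after 18 h compound treatment at 37 C of PGC/ERR cells plated 6 h beforehand; compounds delivered in DMSO by pin tool.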
smiles,measurement,setting,value
COCCC#N,Potency,[1],inactive
same,Potency,[2],inactive
same,Potency,[3],inactive
COc1c2c(cc3c1OCO3)CCN(C)C2,Potency,[1],inactive
same,Potency,[4],inactive
same,Potency,[3],inactive
O=C(N[C@@H]1N=C(c2ccccc2F)c2cccc3c2N(CC3)C1=O)c1cc2ccccc2[nH]1,Potency,[1],inactive
same,Potency,[2],inactive
same,Potency,[3],inactive
c1ccc2c(c1)cc1ccc3cccc4ccc2c1c34,Potency,[1],inactive
same,Potency,[2],inactive
same,Potency,[3],11.1 µM (active)
CCc1cccc(C)c1N(C(=O)CCl)[C@@H](C)COC,Potency,[1],inactive
same,Potency,[4],inactive
same,Potency,[3],inactive
O=Cc1ccccc1,Potency,[1],inactive
same,Potency,[2],inactive
same,Potency,[3],inactive
COC(=O)c1ccccc1S(=O)(=O)NC(=O)Nc1nc(C)nc(OC)n1,Potency,[1],inactive
same,Potency,[2],inactive
same,Potency,[3],inactive
CCCCCON=O,Potency,[1],inactive
same,Potency,[3],inactive
CCC[CH2][Sn]([CH2]CCC)([CH2]CCC)[CH2]CCC,Potency,[1],21.9 µM (active)
same,Potency,[2],9.69 µM (active)
same,Potency,[3],inactive
CCC1COC(Cn2cncn2)(c2ccc(Cl)cc2Cl)O1 (centres undefined),Potency,[1],inactive
same,Potency,[4],inactive
same,Potency,[3],inactive
CC(C)N(C(=O)SC/C(Cl)=C/Cl)C(C)C,Potency,[1],inactive
same,Potency,[4],inactive
same,Potency,[3],inactive
C#CCO,Potency,[1],inactive
same,Potency,[2],inactive
same,Potency,[3],inactive
Nc1nc(N)nc(Cl)n1,Potency,[1],inactive
same,Potency,[2],inactive
same,Potency,[3],inactive
CCCCC(CC)COC(=O)c1ccccc1C(=O)OCC(CC)CCCC (centres undefined),Potency,[1],inactive
same,Potency,[4],inactive
same,Potency,[3],inactive
same,Potency,[5],inactive
same,Potency,[6],inactive
CC1CCCC1,Potency,[1],inactive
same,Potency,[2],inactive
same,Potency,[3],inactive
N#Cc1ccc(N(CC(N)=O)CC(F)(F)F)cc1C(F)(F)F,Potency,[1],inactive
same,Potency,[2],inactive
same,Potency,[3],inactive
C=CC(=C)C,Potency,[1],inactive
same,Potency,[2],inactive
same,Potency,[3],inactive
CC(C)C(Nc1ccc(C(F)(F)F)cc1Cl)C(=O)OC(C#N)c1cccc(Oc2ccccc2)c1 (centres undefined),Potency,[1],inactive
same,Potency,[2],inactive
CNC(=O)Oc1cc(C)cc(C(C)C)c1,Potency,[1],inactive
same,Potency,[4],inactive
same,Potency,[3],inactive
COP(=O)(OC)O/C(=C\Cl)c1cc(Cl)c(Cl)cc1Cl,Potency,[1],inactive
same,Potency,[4],inactive
same,Potency,[3],inactive
COc1ccc(Cc2nccc3cc(OC)c(OC)cc23)cc1OC,Potency,[1],inactive
same,Potency,[2],inactive
same,Potency,[3],inactive
same,Potency,[5],inactive
same,Potency,[6],inactive
CCN1CCC2(CC1)COc1cc3c(cc12)N(C(=O)c1ccc(-c2ccc(-c4nnc(C)o4)cc2C)cc1)CC3,Potency,[1],3.59 µM (active)
same,Potency,[2],56.4 µM (active)
CCOP(=S)(OCC)SC(CCl)N1C(=O)c2ccccc2C1=O (centres undefined),Potency,[1],inactive
same,Potency,[4],inactive
same,Potency,[3],inactive
Oc1ccc2[nH]cc(CCCCN3CC=C(c4ccccc4)CC3)c2c1,Potency,[1],inactive
same,Potency,[2],inactive
same,Potency,[3],inactive
S=C=NCCc1ccccc1,Potency,[1],inactive
same,Potency,[2],inactive
CC(C)N(C(=O)CCl)c1ccccc1,Potency,[1],24.5 µM (active)
same,Potency,[2],27.3 µM (active) and 30.6 µM (active)
COc1ccc2c3c1O[C@H]1[C@H](O)CC[C@H]4[C@@H](C2)N(C)CC[C@@]341,Potency,[1],inactive
same,Potency,[2],inactive
O=P(Cl)(Cl)Cl,Potency,[1],inactive
same,Potency,[2],inactive
same,Potency,[3],inactive
c1ccc(N=NNc2ccccc2)cc1,Potency,[1],inactive
same,Potency,[2],inactive
same,Potency,[3],3.17 µM (active) and 7.7 µM (active)
[Cl][Hg][c]1ccccc1,Potency,[1],1.23 µM (active)
same,Potency,[2],1.09 µM (active)
CC(Cc1ccc(O)cc1)NCC(O)c1cc(O)cc(O)c1 (centres undefined),Potency,[1],inactive
same,Potency,[4],inactive
same,Potency,[3],inactive
same,Potency,[5],inactive
same,Potency,[6],inactive
CC(Cc1ccc2c(c1)OCO2)NO (centres undefined),Potency,[1],inactive
same,Potency,[2],inactive
same,Potency,[3],inactive
O=C(CCCCl)c1ccc(F)cc1,Potency,[1],inactive
same,Potency,[2],inactive
same,Potency,[3],26.6 µM (active)
CC[N+]1(CC)CCC(OC(=O)C(O)(c2ccccc2)c2ccccc2)C1 (centres undefined),Potency,[1],inactive
same,Potency,[4],inactive
same,Potency,[3],inactive
CN(C)c1ccc(N)cc1,Potency,[1],42.6 µM (active)
same,Potency,[2],inactive
same,Potency,[3],0.596 µM (active)
CC(C)Br,Potency,[1],inactive
same,Potency,[2],inactive
same,Potency,[3],inactive
CCO/N=C(\CC)C1=C(O)CC(c2c(C)cc(C)cc2C)CC1=O (centres undefined),Potency,[5],inactive
same,Potency,[6],inactive
Fc1ccc(C(OCCN2CCN(CCCc3ccccc3)CC2)c2ccc(F)cc2)cc1,Potency,[7],9.08 µM (active)
same,Potency,[8],inactive
same,Potency,[9],12.8 µM (active)
same,Potency,[6],22.8 µM (active)
same,Potency,[10],inactive
